Data: article PMC7862700, “An all-to-all approach to the identification of sequence-specific readers for epigenetic DNA modifications on cytosine”

Key:
Test in all cases: DAPPL (digital affinity profiling via proximity ligation, sequencing); 10 mM Tris-HCl pH 7.5, 50 mM NaCl, 1 mM DTT, 4% glycerol, room temperature, 30 min; GST-TFs on glutathione beads, 16-mer random dsDNA library, 0.1% formaldehyde crosslink after washing; high values mean tight binding
FEV = target: T1, FEV (Homo sapiens, UniProt Q99581 1-238); settings: protein: recombinant; tags: N-terminal GST; dsDNA, one strand shown
T1 sequence: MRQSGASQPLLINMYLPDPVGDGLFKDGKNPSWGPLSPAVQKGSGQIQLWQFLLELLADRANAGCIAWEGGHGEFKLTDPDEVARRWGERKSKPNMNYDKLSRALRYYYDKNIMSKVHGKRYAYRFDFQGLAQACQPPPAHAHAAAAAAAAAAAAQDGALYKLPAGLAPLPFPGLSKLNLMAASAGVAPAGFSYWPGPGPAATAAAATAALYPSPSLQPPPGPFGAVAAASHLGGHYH
Procedure, shortened: (§1)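 A tag-only sample was pooled with DNA-barcoded human transcription factors that had been expressed in yeast as GST fusions and captured on glutathione beads. The pools were incubated for 30 min at room temperature with 200 nmole of a random double-stranded 16-mer DNA library in Tris/NaCl/DTT/glycerol buffer, then washed, crosslinked with 0.1% formaldehyde, proximity-ligated (BsaI/T4 ligase, 1 h, 37 °C), PCR-amplified and sequenced on an Illumina NextSeq500. Binding signal is each hexamer's read frequency for a factor divided by its frequency for the tag-only sample.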

ETV5 = ETV5 (Homo sapiens, UniProt P41161 1-510); settings: protein: recombinant; tags: N-terminal GST; dsDNA, one strand shown
Sequence of ETV5 (P41161 whole entry): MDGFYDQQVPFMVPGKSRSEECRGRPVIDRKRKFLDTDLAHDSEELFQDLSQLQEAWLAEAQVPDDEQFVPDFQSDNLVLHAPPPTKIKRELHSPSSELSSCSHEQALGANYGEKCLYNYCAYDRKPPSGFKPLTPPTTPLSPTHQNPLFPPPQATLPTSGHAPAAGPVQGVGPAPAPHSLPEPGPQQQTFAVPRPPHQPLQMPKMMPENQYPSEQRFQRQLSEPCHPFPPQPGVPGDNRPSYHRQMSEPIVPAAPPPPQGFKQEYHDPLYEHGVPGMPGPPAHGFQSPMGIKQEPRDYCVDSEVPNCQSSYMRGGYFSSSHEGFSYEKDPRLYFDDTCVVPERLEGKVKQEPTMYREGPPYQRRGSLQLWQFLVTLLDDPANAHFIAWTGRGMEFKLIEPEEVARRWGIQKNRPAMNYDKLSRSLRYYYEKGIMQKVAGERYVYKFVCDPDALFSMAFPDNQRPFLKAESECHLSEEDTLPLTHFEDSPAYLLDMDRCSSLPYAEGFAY
Procedure, shortened: as §1

HSF1 = HSF1 (Homo sapiens, UniProt Q00613 1-529); settings: protein: recombinant; tags: N-terminal GST; chain copies: 3; dsDNA, one strand shown
Sequence of HSF1 (Q00613 whole entry): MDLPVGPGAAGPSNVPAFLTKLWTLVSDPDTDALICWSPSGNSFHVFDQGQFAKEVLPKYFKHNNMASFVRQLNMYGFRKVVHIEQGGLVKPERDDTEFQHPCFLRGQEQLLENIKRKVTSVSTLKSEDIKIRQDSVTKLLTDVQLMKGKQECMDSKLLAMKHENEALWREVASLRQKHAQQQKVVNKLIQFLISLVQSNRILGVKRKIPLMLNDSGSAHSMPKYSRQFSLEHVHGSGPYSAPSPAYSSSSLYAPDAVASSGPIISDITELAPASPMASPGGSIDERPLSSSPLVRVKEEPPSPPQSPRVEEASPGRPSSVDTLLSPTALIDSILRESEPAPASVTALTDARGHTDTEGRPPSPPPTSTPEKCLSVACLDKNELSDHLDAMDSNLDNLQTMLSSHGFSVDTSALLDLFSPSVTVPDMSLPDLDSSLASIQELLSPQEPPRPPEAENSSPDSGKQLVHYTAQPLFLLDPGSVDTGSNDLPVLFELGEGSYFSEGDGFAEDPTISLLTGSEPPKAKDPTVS
Procedure, shortened: as §1

SPIC = target: T2, SPIC (Homo sapiens, UniProt Q8N5J4 1-248); settings: protein: recombinant; tags: N-terminal GST; dsDNA, one strand shown
T2 sequence: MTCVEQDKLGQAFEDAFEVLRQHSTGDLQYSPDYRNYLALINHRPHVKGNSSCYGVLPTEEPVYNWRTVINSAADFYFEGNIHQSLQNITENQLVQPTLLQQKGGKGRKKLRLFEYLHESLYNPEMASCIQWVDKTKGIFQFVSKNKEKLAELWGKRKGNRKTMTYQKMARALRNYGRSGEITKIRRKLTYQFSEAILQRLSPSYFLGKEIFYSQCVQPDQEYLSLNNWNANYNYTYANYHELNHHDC
Procedure, shortened: as §1

ELF4 = ELF4 (Homo sapiens, UniProt Q99607 1-663); settings: protein: recombinant; tags: N-terminal GST; dsDNA, one strand shown
Sequence of ELF4 (Q99607 whole entry): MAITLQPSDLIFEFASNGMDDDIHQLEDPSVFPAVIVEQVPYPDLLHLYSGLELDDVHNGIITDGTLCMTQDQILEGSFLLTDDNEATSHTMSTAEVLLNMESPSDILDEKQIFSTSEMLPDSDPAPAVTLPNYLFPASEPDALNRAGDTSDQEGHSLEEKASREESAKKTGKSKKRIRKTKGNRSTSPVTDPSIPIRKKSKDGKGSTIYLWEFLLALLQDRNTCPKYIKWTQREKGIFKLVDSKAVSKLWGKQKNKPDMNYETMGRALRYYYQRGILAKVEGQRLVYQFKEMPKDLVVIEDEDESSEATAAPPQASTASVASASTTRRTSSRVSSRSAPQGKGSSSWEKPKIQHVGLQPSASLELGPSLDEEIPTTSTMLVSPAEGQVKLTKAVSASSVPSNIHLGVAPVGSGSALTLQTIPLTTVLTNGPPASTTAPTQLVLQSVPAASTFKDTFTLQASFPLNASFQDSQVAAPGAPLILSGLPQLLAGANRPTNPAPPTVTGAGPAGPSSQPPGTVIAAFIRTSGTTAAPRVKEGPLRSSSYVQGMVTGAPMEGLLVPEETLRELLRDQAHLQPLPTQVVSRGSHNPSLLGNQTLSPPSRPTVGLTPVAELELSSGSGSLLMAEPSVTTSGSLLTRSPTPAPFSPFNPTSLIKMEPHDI
Procedure, shortened: as §1

ELK4 = target: T3, ELK4 (Homo sapiens, UniProt P28324-2 1-405); settings: protein: recombinant; tags: N-terminal GST; dsDNA, one strand shown
T3 sequence: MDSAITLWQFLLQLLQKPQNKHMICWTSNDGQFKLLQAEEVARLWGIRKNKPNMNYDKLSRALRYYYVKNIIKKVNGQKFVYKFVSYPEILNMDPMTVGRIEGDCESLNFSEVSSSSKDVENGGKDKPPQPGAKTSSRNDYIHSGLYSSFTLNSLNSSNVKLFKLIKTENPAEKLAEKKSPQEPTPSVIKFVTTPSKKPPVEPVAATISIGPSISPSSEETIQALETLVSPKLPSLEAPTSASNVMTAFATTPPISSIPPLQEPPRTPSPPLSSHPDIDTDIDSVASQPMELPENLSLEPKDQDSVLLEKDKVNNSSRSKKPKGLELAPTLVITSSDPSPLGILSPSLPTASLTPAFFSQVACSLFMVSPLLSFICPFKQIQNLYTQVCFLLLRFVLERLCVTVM
Procedure, shortened: as §1

ETV2 = target: T4, ETV2 (Homo sapiens, UniProt O00321 1-342); settings: protein: recombinant; tags: N-terminal GST; dsDNA, one strand shown
T4 sequence: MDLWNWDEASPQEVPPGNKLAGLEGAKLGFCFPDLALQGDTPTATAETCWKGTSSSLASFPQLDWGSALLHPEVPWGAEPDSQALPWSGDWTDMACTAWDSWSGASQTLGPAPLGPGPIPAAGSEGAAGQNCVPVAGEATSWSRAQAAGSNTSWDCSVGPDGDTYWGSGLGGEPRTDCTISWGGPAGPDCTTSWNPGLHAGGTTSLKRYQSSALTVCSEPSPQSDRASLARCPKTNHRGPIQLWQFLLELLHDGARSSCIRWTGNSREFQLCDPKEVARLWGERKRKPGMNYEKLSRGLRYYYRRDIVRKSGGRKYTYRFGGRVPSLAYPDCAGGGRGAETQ
Procedure, shortened: as §1

ELF3 = target: T5, ELF3 (Homo sapiens, UniProt P78545 1-371); settings: protein: recombinant; tags: N-terminal GST; dsDNA, one strand shown
T5 sequence: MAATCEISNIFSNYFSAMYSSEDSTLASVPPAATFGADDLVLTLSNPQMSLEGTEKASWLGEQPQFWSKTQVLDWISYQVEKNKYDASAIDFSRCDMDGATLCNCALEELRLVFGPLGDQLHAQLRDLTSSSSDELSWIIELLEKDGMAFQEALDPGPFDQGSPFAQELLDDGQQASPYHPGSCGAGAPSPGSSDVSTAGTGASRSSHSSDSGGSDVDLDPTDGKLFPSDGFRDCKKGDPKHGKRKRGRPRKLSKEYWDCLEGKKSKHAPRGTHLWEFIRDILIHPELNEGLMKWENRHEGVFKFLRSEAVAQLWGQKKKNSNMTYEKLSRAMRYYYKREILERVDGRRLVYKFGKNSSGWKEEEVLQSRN
Procedure, shortened: as §1

CRX = CRX (Homo sapiens, UniProt O43186 1-299); settings: protein: recombinant; tags: N-terminal GST; dsDNA, one strand shown
Sequence of CRX (O43186 whole entry): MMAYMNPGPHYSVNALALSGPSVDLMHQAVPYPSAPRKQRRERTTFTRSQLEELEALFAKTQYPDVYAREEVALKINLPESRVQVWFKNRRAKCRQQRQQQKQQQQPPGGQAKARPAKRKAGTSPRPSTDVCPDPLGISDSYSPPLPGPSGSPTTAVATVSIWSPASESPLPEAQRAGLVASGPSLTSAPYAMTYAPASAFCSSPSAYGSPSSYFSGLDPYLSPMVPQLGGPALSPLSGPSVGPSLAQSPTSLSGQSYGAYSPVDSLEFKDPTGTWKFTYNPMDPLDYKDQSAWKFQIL
Procedure, shortened: as §1

ETV1 = ETV1 (Homo sapiens, UniProt P50549 1-477); settings: protein: recombinant; tags: N-terminal GST; dsDNA, one strand shown
Sequence of ETV1 (P50549 whole entry): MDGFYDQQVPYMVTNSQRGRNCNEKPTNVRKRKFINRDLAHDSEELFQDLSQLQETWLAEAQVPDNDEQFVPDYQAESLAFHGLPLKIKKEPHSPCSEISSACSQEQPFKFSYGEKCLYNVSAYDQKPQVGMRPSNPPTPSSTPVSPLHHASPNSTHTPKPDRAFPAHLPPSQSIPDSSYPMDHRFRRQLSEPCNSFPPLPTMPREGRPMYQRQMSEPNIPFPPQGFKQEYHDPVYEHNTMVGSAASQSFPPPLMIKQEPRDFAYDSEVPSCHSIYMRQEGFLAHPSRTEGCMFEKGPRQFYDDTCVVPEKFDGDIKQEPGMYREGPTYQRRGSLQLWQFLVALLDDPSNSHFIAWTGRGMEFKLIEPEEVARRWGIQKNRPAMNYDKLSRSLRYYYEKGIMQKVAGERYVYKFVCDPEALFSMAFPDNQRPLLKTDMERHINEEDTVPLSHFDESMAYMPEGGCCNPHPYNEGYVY
Procedure, shortened: as §1

In the case of GACTCT, the binding signal (FEV) is reported as 1.32 fold enrichment (6-mer frequency, TF over GST control), the binding signal (ETV5) is reported as 1.26 fold enrichment (6-mer frequency, TF over GST control) and the binding signal (HSF1) is reported as 1.26 fold enrichment (6-mer frequency, TF over GST control). The binding signal (SPIC) was 1.55 fold enrichment (6-mer frequency, TF over GST control), the binding signal (ELF4) was 1.29 fold enrichment (6-mer frequency, TF over GST control) and the binding signal (ELK4) was 1.28 fold enrichment (6-mer frequency, TF over GST control). For the same sequence, the binding signal (ETV2) was 1.26 fold enrichment (6-mer frequency, TF over GST control), the binding signal (ELF3) was 1.28 fold enrichment (6-mer frequency, TF over GST control) and the binding signal (CRX) was 1.13 fold enrichment (6-mer frequency, TF over GST control). The binding signal (ETV1) was 1.32 fold enrichment (6-mer frequency, TF over GST control).
